Experimental findings from PubChem BioAssay (NCATS) are described below.

Records with an inconclusive call do not appear. A number with no mark means an inactive call. Active and inactive are the calls of the source. Calls follow the shape of the dose curve; as a rule, active = well fitted curve in the direction sought with a large enough effect; inconclusive = small, poorly fitted or top-dose-only effect, or another doubt; inactive = no such curve, though single readings can be large; an effect the other way counts as inactive or inconclusive.

The subject of assay [1] is NIH3T3. The experiment in a line: Cytotoxic Profiling of Annotated Libraries Using Quantitative High-Throughput Screening (AID 1296008). Also: nearly all actives have a fitted effect of over 60% in size. The settings on record: Five cell lines viability, CellTiter-Glo ATP luminescence, 48-72 h; max response: stronger effect = lower value. Summed up: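 Compounds were pin-transferred onto cells and incubated 48 or 72 hr at 37 degree Celsius, 95% humidity. CellTiter-Glo was added, plates sat 10 min at room temperature, then ATP-coupled luminescence was imaged as the viability read-out.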
For orientation: ATP-based viability assays read luminescence as a measure of living cells.

Another assay concerns MCC-13. The assay is described as follows: qHTS assay to identify novel small-molecules to repurpose for Merkel cell carcinoma treatment (AID 1296009). Also: nearly all actives have a fitted effect of over 60% in size. Also: potency is read from the fitted curve at half-maximal effect. To be noted: MCC and control cell lines, CellTiter-Glo viability, 72 h; series mostly up to 46 µM. The method, boiled down: (§1)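 Viability readout: ATP luminescence (CellTiter-Glo) after 72 hr drug exposure at 37 degree celsius. Dose-response format was 8 points for NPC and 11 points for MIPE; data normalized to in-plate controls.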
For orientation: In qHTS, concentration-response curves come from the screen itself.

In the next assay the test system is MCC-26. The assay is described as above. The settings on record: MCC and control cell lines, CellTiter-Glo viability, 72 h; series mostly up to 46 µM. Summed up:
as §1

For another assay, the system named is MKL-1. The assay is described as above. To be noted: MCC and control cell lines, CellTiter-Glo viability, 72 h; series mostly up to 46 µM. Summed up: as §1
The test system of the next assay is MKL-2. The assay is described as above. To be noted: MCC and control cell lines, CellTiter-Glo viability, 72 h; series mostly up to 46 µM. Summed up: as §1
The next assay has as its system UISO. The assay is described as above. The settings on record: MCC and control cell lines, CellTiter-Glo viability, 72 h; series mostly up to 46 µM. Summed up:
as §1

A further assay has as its system WaGa. The assay is described as above. The settings on record: MCC and control cell lines, CellTiter-Glo viability, 72 h; series mostly up to 46 µM. Summed up:
as §1

Another assay has as its system C33A. The assay is described as follows: Primary qHTS to identify gynecologic anti-cancer compounds using libraries of approved drugs and bioactive compounds (AID 1345084). Also: nearly all actives have a fitted effect of over 55% in size. Also: potency is read from the fitted curve at half-maximal effect. The settings on record: Gynecologic cancer cell panel viability, ATPlite luminescence, 48 h; series mostly up to 57.5 µM. The method, boiled down: (§2)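 Cell viability after 48 h drug treatment, ATPlite luminescence readout; five doses.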

The test system of the next assay is CAOV3. Described as above. The settings on record: Gynecologic cancer cell panel viability, ATPlite luminescence, 48 h; series mostly up to 57.5 µM. Summed up:
as §2

The next assay deals with CASKI. The assay is described as above. To be noted: Gynecologic cancer cell panel viability, ATPlite luminescence, 48 h; series mostly up to 57.5 µM. The method, boiled down:
as §2

A further assay deals with Es-2. The assay is described as above. To be noted: Gynecologic cancer cell panel viability, ATPlite luminescence, 48 h; series mostly up to 57.5 µM. Summed up: as §2
Another assay deals with HeLa. Described as above. The settings on record: Gynecologic cancer cell panel viability, ATPlite luminescence, 48 h; series mostly up to 57.5 µM. The method, boiled down:
as §2

For the next assay, the system named is Hek293T. The description is as above. To be noted: Gynecologic cancer cell panel viability, ATPlite luminescence, 48 h, control line for the selectivity index; series mostly up to 57.5 µM. Summed up: as §2
A further assay has as its system JEG-3. The assay is described as above. The settings on record: Gynecologic cancer cell panel viability, ATPlite luminescence, 48 h; series mostly up to 57.5 µM. The method, boiled down: as §2
Another assay deals with OV90. The description is as above. To be noted: Gynecologic cancer cell panel viability, ATPlite luminescence, 48 h; series mostly up to 57.5 µM. Summed up: as §2
The next assay deals with PA-1. The assay is described as above. To be noted: Gynecologic cancer cell panel viability, ATPlite luminescence, 48 h; series mostly up to 57.5 µM. The method, boiled down:
as §2

A further assay deals with SKOV3. The description is as above. To be noted: Gynecologic cancer cell panel viability, ATPlite luminescence, 48 h; series mostly up to 57.5 µM. Summed up:
as §2

The test system of assay [2] is NIH3T3. The assay is described as follows: qHTS assay to identify novel small-molecules to repurpose for Merkel cell carcinoma treatment (AID 1296009). Also: nearly all actives have a fitted effect of over 60% in size. Also: potency is read from the fitted curve at half-maximal effect. To be noted: MCC and control cell lines, CellTiter-Glo viability, 72 h; at 44.8 µM (top of the series) unless noted. Summed up:
as §1

A further assay concerns HACAT. Described as above. The settings on record: MCC and control cell lines, CellTiter-Glo viability, 72 h; at 44.8 µM (top of the series) unless noted. Summed up:
as §1
% is scaled to controls: 0 for no effect and ±100 for the full control effect.

As to `Cc1ccc(C(=O)c2ccc(CC(=O)O)n2C)cc1`, in the assay on NIH3T3 [1], the max response is 0.61%. Also, the Potency result with MCC-13, with MCC-26, in the assay on MKL-1, in the assay with MKL-2, in the assay on UISO and with WaGa was “inactive” throughout. For the same compound, the Potency entry in the assay on C33A, in the assay with CAOV3, in the assay with CASKI, in the assay on Es-2, with HeLa and with Hek293T was “inactive” each time. Also, the Potency result in the assay on JEG-3, in the assay on OV90, in the assay with PA-1 and in the assay with SKOV3 was “inactive” in each case.
On to `CC(=O)O[C@H]1C[C@@]2(C)[C@@H](C[C@@H](O)[C@H]3[C@@]4(C)CC[C@@H](O)[C@@H](C)[C@@H]4CC[C@@]32C)/C1=C(\CCC=C(C)C)C(=O)O`, for which the result in the assay with NIH3T3 [1] and with NIH3T3 [2] was inactive. For the same compound, the Potency entry with C33A, in the assay with CASKI, in the assay with Es-2, in the assay with HeLa, in the assay with Hek293T and in the assay with JEG-3 was “inactive” each time. Moreover, the Potency entry in the assay with OV90, in the assay on PA-1 and in the assay with SKOV3 was “inactive” throughout.
On to `Cc1[nH]cnc1CN1CCc2c(c3ccccc3n2C)C1=O`, for which the Potency result in the assay on MCC-13, with MKL-1, in the assay with MKL-2, with UISO, with WaGa and with C33A was “inactive” in each case. The Potency entry in the assay with CAOV3, in the assay on CASKI, with Es-2, in the assay with HeLa, with Hek293T and in the assay on JEG-3 was “inactive” throughout. Also, the Potency entry with PA-1 and in the assay on SKOV3 was “inactive” in each case.
Take `CCCCN(CC)c1nc(C)nc2c1c(C)cn2-c1c(C)cc(C)cc1C`: the max response in the assay on NIH3T3 [1] was -2.65%. Further, the Potency result in the assay with C33A, in the assay with CASKI, with Es-2, in the assay on HeLa, with Hek293T and in the assay with JEG-3 was “inactive” in each case. The Potency entry in the assay on OV90 and with PA-1 was “inactive” in each case.
`O=C1CN(/N=C/c2ccc([N+](=O)[O-])o2)C(=O)N1`: the call in the assay with NIH3T3 [1] and in the assay with NIH3T3 [2] was inactive. The Potency with WaGa is 23.7 µM (active); with SKOV3, 22.4 µM (active). In addition, the Potency entry in the assay on C33A, in the assay on CASKI, with Es-2, with HeLa and in the assay on PA-1 was “inactive” in each case.
With `COC(=O)C1=C(C)NC(C)=C(C(=O)OCC(C)C)C1c1ccccc1[N+](=O)[O-]` (stereo not drawn), the max response in the assay with NIH3T3 [1] was -5.79%. The Potency in the assay on MKL-1 is 21.1 µM (active); in the assay with MKL-2, 5.96 µM (active); with UISO, 23.7 µM (active); in the assay with WaGa it was 21.1 µM (active). Moreover, the Potency entry with C33A, in the assay on CAOV3, with CASKI, in the assay on Es-2, with HeLa and in the assay on Hek293T was “inactive” each time. Also, the Potency result in the assay on JEG-3, with OV90 and in the assay with PA-1 was “inactive” each time.
As for `Fc1ccc2[nH]c(CN3CCN(c4ccccn4)CC3)cc2c1`, in the assay with NIH3T3 [1], the max response was -28.5%. For the same compound, the Potency entry with C33A, in the assay with CASKI, in the assay on Es-2, with HeLa, in the assay with Hek293T and with JEG-3 was “inactive” each time. The Potency result in the assay with OV90, in the assay with PA-1 and in the assay with SKOV3 was “inactive” in each case.
On to `NC(=O)C(c1ccccc1)(c1ccccc1)[C@@H]1CCN(CCc2ccc3c(c2)CCO3)C1`, for which the Potency entry in the assay with C33A, with CASKI, with Es-2, in the assay on HeLa, in the assay with Hek293T and with JEG-3 was “inactive” throughout. Besides, the Potency entry in the assay on PA-1 was “inactive”.
Turning to `O=C(Nc1ccc2[nH]ncc2c1)C1CCC1`, the max response in the assay on NIH3T3 [1] is 4.63%. In addition, the Potency result with C33A, with CASKI, in the assay with Es-2, in the assay on HeLa, in the assay with Hek293T and with JEG-3 was “inactive” in each case. The Potency entry with OV90, in the assay with PA-1 and with SKOV3 was “inactive” each time.
Take `Nc1ccc(O)c([N+](=O)[O-])c1`: the outcome in the assay on HACAT is “inactive [at 92 µM]”. The Potency result in the assay with MCC-13, with C33A, in the assay with CAOV3, with CASKI, in the assay with Es-2 and with HeLa was “inactive” in each case. Also, the Potency entry in the assay with Hek293T, with JEG-3, with PA-1 and with SKOV3 was “inactive” each time.
On to `COC(=O)Nc1nc2ccc(C(=O)C3CC3)cc2[nH]1`, for which the call in the assay on HACAT was inactive. The Potency in the assay with MCC-13 is 7.5 µM (active); in the assay on C33A, 12.6 µM (active); in the assay on Es-2, 3.16 µM (active); with HeLa, 2 µM (active); in the assay on JEG-3 it was 7.94 µM (active); in the assay on OV90, 11.2 µM (active). The results for the Potency in the assay with PA-1 and with SKOV3 were 1.12 µM (active) and 10 µM (active), respectively. The Potency entry in the assay with CAOV3 was “inactive”.
`CN(CCCOc1ccc(Cc2ccccc2)cc1)CCC(=O)O`: the compound was classed as inactive in the assay on NIH3T3 [1] and with NIH3T3 [2]. Also, the Potency entry in the assay with C33A, with CAOV3, in the assay on CASKI, in the assay on Es-2, in the assay on HeLa and in the assay on Hek293T was “inactive” each time. The Potency entry in the assay on JEG-3, in the assay with OV90, in the assay on PA-1 and in the assay on SKOV3 was “inactive” each time.
As to `CC(C(=O)O)c1ccc(C(=O)c2cccs2)cc1` (stereo not drawn), the Potency result in the assay on C33A, with CAOV3, with CASKI, in the assay with Es-2, in the assay with HeLa and in the assay with Hek293T was “inactive” in each case. Further, the Potency result in the assay with JEG-3, in the assay with OV90, in the assay with PA-1 and in the assay with SKOV3 was “inactive” each time.
`COc1ccc(/C=C/C(=O)Nc2ccccc2C(=O)O)cc1OC`: the max response in the assay with NIH3T3 [1] is -8.92%. The Potency result in the assay with C33A, in the assay on CASKI, in the assay on Es-2, with HeLa, in the assay with Hek293T and with PA-1 was “inactive” in each case.
In the case of `CC1(C)[C@@H](O[C@H]2O[C@H](C(=O)O)[C@@H](O)[C@H](O)[C@H]2O[C@@H]2O[C@H](C(=O)O)[C@@H](O)[C@H](O)[C@H]2O)CC[C@]2(C)[C@H]3C(=O)C=C4[C@@H]5C[C@@](C)(C(=O)O)CC[C@]5(C)CC[C@@]4(C)[C@]3(C)CC[C@@H]12`, the Potency result with C33A, with CASKI, in the assay with Es-2, in the assay with HeLa, with Hek293T and with JEG-3 was “inactive” in each case. Further, the Potency result with OV90 and with PA-1 was “inactive” in each case.
In the case of `Nc1nc2ccc([N+](=O)[O-])cc2s1`, the Potency result with MCC-13, in the assay on MKL-1, with MKL-2, in the assay on C33A, with CASKI and in the assay with Es-2 was “inactive” in each case. The Potency result in the assay on JEG-3, with OV90 and with PA-1 was “inactive” each time.
